Shown are actives, neighbours in structure and some others; about 5.6% of the full set was active somewhere.
PKM2 act: activators of human pyruvate kinase M2; P14618; purified PKM2, Kinase-Glo ATP luminescence, activation; response scale: 0% is enzyme alone, no compound; Potency, µM (highest dose often 57.5 µM), without a hit: at the top dose activation, most hits filed as activators; actives 0.34% (n = 260,000); AID 1631; also: potency is read from the fitted curve at half-maximal effect; nearly all actives have a fitted effect of over 55% in size
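hPK-M2, >95% pure; 0.1 mM ADP / 0.5 mM PEP final; imidazole pH7.2 buffer w/ 7 mM MgCl2, 50 mM KCl; 1 h RT; Kinase-Glo lum. Intermediate enzyme activity for dual inhibitor/activator qHTS.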
Gal4-VP16 FLuc: inhibits Gal4-VP16 luciferase reporter, ROR gamma counter-screen. Potency, µM (top dose mostly 53.6 µM), for the others: top-dose activity, negative = inhibition, hits mostly inhibitors. Drosophila S2 Gal4-VP16 UAS-luciferase, luminescence, 20 h. AID 2546. actives 3.5% (n = 310,000);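 also: Gal4-VP16 expression switched on by copper sulfate through the metallothionein promoter; potency is read from the fitted curve at half-maximal effect; nearly all actives have a fitted effect of over 50% in size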
RORg inh: blocks mouse ROR gamma transcriptional activity; P51450; AID 2551; Drosophila S2 Gal4-RORgamma UAS-luciferase reporter, 20 h; actives 5.4% (n = 310,000); Potency, µM (titrated, usually from 53.6 µM), for the others: at the top dose activity change, negative = inhibition, actives largely listed as inhibitors; also: potency is read from the fitted curve at half-maximal effect; nearly all actives have a fitted effect of over 60% in size
Target sequence (P51450 whole entry, looked up, the tested form may be a part): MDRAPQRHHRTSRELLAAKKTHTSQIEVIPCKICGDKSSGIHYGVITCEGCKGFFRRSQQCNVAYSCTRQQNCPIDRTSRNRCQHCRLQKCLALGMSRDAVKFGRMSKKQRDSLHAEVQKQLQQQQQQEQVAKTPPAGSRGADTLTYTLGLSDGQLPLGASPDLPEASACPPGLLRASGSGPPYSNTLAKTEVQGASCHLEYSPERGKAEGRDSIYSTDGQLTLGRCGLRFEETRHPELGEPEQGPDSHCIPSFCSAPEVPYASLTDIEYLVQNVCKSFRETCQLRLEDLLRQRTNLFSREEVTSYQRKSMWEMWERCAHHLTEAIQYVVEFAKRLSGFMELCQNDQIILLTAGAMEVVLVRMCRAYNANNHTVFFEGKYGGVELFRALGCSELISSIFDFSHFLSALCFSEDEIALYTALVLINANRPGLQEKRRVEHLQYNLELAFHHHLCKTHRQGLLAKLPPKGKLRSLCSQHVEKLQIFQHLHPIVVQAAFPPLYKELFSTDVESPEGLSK
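In this cell-based reporter format, copper sulfate (700 uM final) drives Gal4–ROR gamma fusion expression from a metallothionein promoter in Drosophila Schneider cells; compounds preincubated 1 hr, reporter read after 20 hr at ambient temperature.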
Six1-Eya2 inh: blocks human Six1 binding to Eya2. AlphaScreen GST-Six1/His-Eya2 binding, biochemical; active compounds read low. activity change, % (no concentration beside the values). actives 0.56% (n = 360,000). Q15475+O00167; in the data active = activity change below about -65%; inconclusive = mostly about -30% to -63%
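Compounds are tested against tagged Six1 and Eya2 proteins bridged by glutathione donor and nickel acceptor beads; after a one-hour incubation at 37 °C without light, AlphaScreen emission is recorded.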
CtBP-E1A inh: inhibitors of CtBP/E1A interaction; actives 0.49% (n = 340,000); activity change, % (concentration not given with the values); AlphaScreen GST-E1A/His-CtBP binding, 1536-well; active compounds read low; AID 651724; in the data active = activity change below about -65%; inconclusive = mostly about -30% to -63%
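Steps: dispense buffer (Tris pH 8.0, NaCl 300 mM, TCEP 1 mM, BSA, Tween 20); add 5X protein mix (GST-E1A, His-CtBP, 125 nM each); pin 23 nL compound; 2 h at 37 °C, dark; add 5X beads (50 ug/mL); 1 h; read.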
* marks the source's active call; other numbers are inactive results; ? = inconclusive; · = not tested or not shown; [ ] = dose if it differs, or a comment. Unless noted, calls follow the shape of the dose curve; as a rule, active = well fitted curve in the direction sought with a large enough effect; inconclusive = small, poorly fitted or top-dose-only effect, or another doubt; inactive = no such curve, though single readings can be large; an effect the other way counts as inactive or inconclusive. % is scaled to controls: 0 for no effect and ±100 for the full control effect.

SMILES | PKM2 act | Gal4-VP16 FLuc | RORg inh | Six1-Eya2 inh | CtBP-E1A inh
COc1ccccc1/C=N/NC(=O)CC(=O)NCc1cccnc1 | ? | 0% | 21% | -3 | -11
CCOC(=O)C(Cc1cc(N)c(Oc2ccc(OC)cc2)c(N)c1)NC(C)=O (stereo not drawn) | · | · | · | 5 | 10
CCC1CCCCN1S(=O)(=O)c1ccc(NC(=O)CSc2ncccc2C(=O)O)cc1 (stereo not drawn) | 1% | -4% | 0% | -83* | 5
COc1cc(/C=C/C(=O)c2ccccc2O)cc(OC)c1OC | 6% | ? | 2µM* | 1 | -23
CCOc1ccccc1NC(=O)/C=C/c1ccccc1[N+](=O)[O-] | 0% | -3% | 32%[10 µM] | 2 | -6
CN(CCCC(=O)N1CCN(c2ncccn2)CC1)S(=O)(=O)c1ccc(F)cc1 | · | · | · | 1 | ·
Cc1ccc(N/C=C/C(=O)c2cccs2)cc1C | 2% | ? | 13µM* | 3 | 26
COc1ccc(C(=O)NNC(=S)NC2CCCCC2)cc1OC | -13% | ? | 7.9µM* | -4 | 7
Cc1ccc(-n2c(Cn3c(C)nc4ccccc43)n[nH]c2=S)cc1 | -21% | -13% | ? | 4 | ·
CC1C/C(=C/c2ccncc2)C(=O)/C(=C/c2ccncc2)C1 (stereo not drawn) | 14% | 2.8µM* | 7.1µM* | -1 | 6
C[C@]12O[C@H]1[C@@H](O)C(Br)=C(CO)[C@H]2O | · | -3% | -23% | · | ·
CN(C)CCC(=O)c1ccc2c(c1)OCO2 | -1% | 6.3µM* | 2.2µM* | 2 | 3
CC(C)(C)C(=O)NC(=S)Nc1ccccc1C(=O)NC1CCCCC1 | -2% | 22% | ? | 10 | ·
CS/C(Nc1cc(Cl)ccc1Cl)=C(/C#N)C(=O)c1ccco1 | -74% | 14µM* | 10µM* | ? | 1
CCc1ccc(Nc2nc3ccccc3c(=O)s2)cc1 | -15% | 1.4µM* | 0.89µM* | 0 | 1
CCc1nc2ccc(C(=O)N(C)CC(=O)Nc3ccc(F)c(F)c3F)cc2nc1CC | · | · | · | 10 | 11
COc1ccccc1CCNS(=O)(=O)CCNC(=O)c1ccc2c(c1)OCO2 | · | · | · | -4 | 4
COc1cccc(/C=N/n2c(COc3ccccc3)n[nH]c2=S)c1O | · | ? | 13µM* | 0 | 2
Cc1cccc(NC(=O)C(=O)NCC2CCCO2)c1 (stereo not drawn) | -10% | -6% | -30% | 3 | 6
COc1cccc(/C=N/NC(=O)NC2CCCCC2)c1O | 2% | 8.9µM* | 6.3µM* | -10 | -11
COc1ccc(Cn2nc(C(=O)O)c3ccccc3c2=O)cc1F | · | 2% | 4% | 1 | -9
CN(C)/C=N/C(=S)Nc1ccccc1F | -2% | -2% | -30% | 0 | -1
FC(F)Oc1ccc(NC(=S)NCc2ccccc2)cc1Cl | -2% | ? | 14µM* | 5 | 8
Cc1onc(-c2c(F)cccc2Cl)c1C(=O)NCc1ccccc1 | 3%[11.5 µM] | -3% | -12% | 3 | -5
O=C(Nc1ccc2c(c1)OCCO2)C(=O)c1c[nH]c2ccccc12 | -11% | 3.2µM* | 2.5µM* | -9 | -8
SMILES | PKM2 act | Gal4-VP16 FLuc | RORg inh | Six1-Eya2 inh | CtBP-E1A inh
Nc1nnc(CC(=O)N/N=C\c2cc([N+](=O)[O-])ccc2O)s1 | -4% | -18% | -13% | -92* | -91*
CN1/C(=C\C(=O)c2cccc(S(=O)(=O)N3CCCCC3)c2)C(C)(C)c2ccccc21 | 7% | -9% | ? | 50 | ·
COc1ccc(Br)cc1/C=N/n1c(-c2ccccc2)n[nH]c1=S | -1% | -20% | ? | 1 | -1
CCN(CC)C(=S)Sc1c(-c2ccccc2)c2cc(Cl)ccc2[nH]c1=O | 2% | 7.9µM* | 8.9µM* | -3 | -11
O=C(CCn1c(=O)c2ccccc2n(CC(=O)NCCC2=CCCCC2)c1=O)NCc1ccco1 | -3% | 13% | 6% | -3 | -1
Cc1cc(/C=c2/sc3nc4ccccc4n3c2=O)c(C)n1-c1ccccn1 | -4% | 0.25µM* | 0.1µM* | -2 | -3
CC(NC(=O)/C=C/c1ccco1)c1nc2ccccc2n1Cc1cccc(Cl)c1 (stereo not drawn) | ? | 11µM* | ? | -10 | 2
CC(C)(C)N/N=C/c1cc(Cl)cc([N+](=O)[O-])c1O | -18% | 2% | -10% | -1 | -13
COc1ccc(NC(=S)NC(=O)/C=C/c2ccc(F)cc2)cc1 | · | -13% | ? | -1 | -5
COC(=O)[C@]12CCCCC=C1N(CCC1=CCCCC1)C(=O)[C@H](CC(=O)NCc1cccc3ccccc13)C2 | · | · | · | -20 | -5
COC(=O)Cc1ccc(NC(=S)Nc2ccccn2)cc1 | ? | ? | 5µM* | 1 | -1
CCC(Cl)CC(Cl)C(Cl)C(Cl)C(Cl)C(C)Cl (stereo not drawn) | · | 22% | 3% | · | ·
CS(=O)(=O)c1ccc(Cl)c(NC(=O)CCl)c1 | 2% | -66% | 14µM* | 12 | -17
COc1ccc(N(C(=O)CCl)C(C(=O)NCCc2ccccc2)c2cccs2)cc1Cl (stereo not drawn) | -3% | -82% | 11µM* | -7 | -2
CC(C)C(=O)N1CCN(c2ccccc2NC(=S)NC(=O)c2cccs2)CC1 | 5% | ? | 14µM* | -27 | -11
O=C(Nc1nccs1)c1ccc(Cl)c(S(=O)(=O)N2CCOCC2)c1 | 1% | ? | 16µM* | -17 | -8
Cc1nnsc1C(=O)NC1CCCc2c1cnn2-c1ccc(C(C)(C)C)cc1 (stereo not drawn) | 5% | 6.3µM* | -37% | -1 | 7
OC(c1cc(F)cc(Cl)c1)c1ncc(-c2ccc(Cl)cc2)[nH]1 (stereo not drawn) | · | · | · | -12 | -12
COc1ccc2[nH]c(O)c(N=O)c2c1 | -2% | ? | 0% | 0 | 8
Cc1occc1-c1nnc(SCC(=O)NC2CCC(C)CC2)o1 (stereo not drawn) | · | · | · | 3 | ·
Cc1ccccc1NC(=O)C(=O)NCCc1ccccc1 | 4% | -2% | 40% | 8 | -6
COCCNC(=S)N/N=C(\C)c1ccccc1F | -1% | 20µM* | 3.5µM* | -7 | -5
O=C(C1CCC(=O)N(C2CC2)C1)N1CCN(c2cccc(Cl)c2)CC1 (stereo not drawn) | 3% | -7% | -18% | 2 | 4
O=c1c2cc(Cl)ccc2nc(-c2ccccc2Cl)n1O | -7% | 20µM* | ? | 0 | ·
CC(C)(C)OC(=O)N1CCC[C@H]1C(=O)NCc1ccc(Cl)cc1Cl | 3% | -6% | 18% | 5 | -5
SMILES | PKM2 act | Gal4-VP16 FLuc | RORg inh | Six1-Eya2 inh | CtBP-E1A inh
C=CCNC1=C(Cl)C(=O)c2ccccc2C1=O | -6% | ? | 13µM* | ? | -2
Cc1ccc(CN(CC2CCCO2)C(=O)CN2C(=O)C(C(C)C)Oc3ccccc32)o1 (stereo not drawn) | 32µM* | 6% | -1%[10 µM] | -7 | -11
S=C(NCCc1ccccc1)NC1CCC(NC(=S)NCCc2ccccc2)CC1 (stereo not drawn) | 8% | 0% | -3% | 3 | 1
COc1ccc(/C=N/NC(=O)c2cnccn2)c(OC)c1OC | 0% | -1% | 3% | 1 | ·
Cc1ccc(/C=N/NC(=O)c2cccc([N+](=O)[O-])c2)o1 | -4% | ? | -22%[10 µM] | -29 | -21
Cc1ccc(/C=C/C(=O)c2ccc(C)cc2)cc1 | 2% | -13% | -38% | 3 | 7
CCc1ccccc1NC(=S)N(CCOC)C(C)c1ccco1 (stereo not drawn) | -2% | -5% | 13µM* | 2 | 1
